Source: the supplement of paper PMC11732987, “Enantioselective OTUD7B fragment discovery through chemoproteomics screening and high-throughput optimisation” (Communications Chemistry, 2025)

Key:
Experiment in all cases: log2 ratio of Biotin-Ahx-Ub-VS probe labelling (fragment/DMSO); higher = less target engagement (more negative = stronger competition), active = hit call of the paper (q ≤ 0.05, log2 ratio ≤ -1)
Conditions in all cases: compound concentration: 200 uM; treatment time: 3 h
USP42 = target: T1, USP42 (UniProt Q9H9J4)
T1 sequence (whole entry): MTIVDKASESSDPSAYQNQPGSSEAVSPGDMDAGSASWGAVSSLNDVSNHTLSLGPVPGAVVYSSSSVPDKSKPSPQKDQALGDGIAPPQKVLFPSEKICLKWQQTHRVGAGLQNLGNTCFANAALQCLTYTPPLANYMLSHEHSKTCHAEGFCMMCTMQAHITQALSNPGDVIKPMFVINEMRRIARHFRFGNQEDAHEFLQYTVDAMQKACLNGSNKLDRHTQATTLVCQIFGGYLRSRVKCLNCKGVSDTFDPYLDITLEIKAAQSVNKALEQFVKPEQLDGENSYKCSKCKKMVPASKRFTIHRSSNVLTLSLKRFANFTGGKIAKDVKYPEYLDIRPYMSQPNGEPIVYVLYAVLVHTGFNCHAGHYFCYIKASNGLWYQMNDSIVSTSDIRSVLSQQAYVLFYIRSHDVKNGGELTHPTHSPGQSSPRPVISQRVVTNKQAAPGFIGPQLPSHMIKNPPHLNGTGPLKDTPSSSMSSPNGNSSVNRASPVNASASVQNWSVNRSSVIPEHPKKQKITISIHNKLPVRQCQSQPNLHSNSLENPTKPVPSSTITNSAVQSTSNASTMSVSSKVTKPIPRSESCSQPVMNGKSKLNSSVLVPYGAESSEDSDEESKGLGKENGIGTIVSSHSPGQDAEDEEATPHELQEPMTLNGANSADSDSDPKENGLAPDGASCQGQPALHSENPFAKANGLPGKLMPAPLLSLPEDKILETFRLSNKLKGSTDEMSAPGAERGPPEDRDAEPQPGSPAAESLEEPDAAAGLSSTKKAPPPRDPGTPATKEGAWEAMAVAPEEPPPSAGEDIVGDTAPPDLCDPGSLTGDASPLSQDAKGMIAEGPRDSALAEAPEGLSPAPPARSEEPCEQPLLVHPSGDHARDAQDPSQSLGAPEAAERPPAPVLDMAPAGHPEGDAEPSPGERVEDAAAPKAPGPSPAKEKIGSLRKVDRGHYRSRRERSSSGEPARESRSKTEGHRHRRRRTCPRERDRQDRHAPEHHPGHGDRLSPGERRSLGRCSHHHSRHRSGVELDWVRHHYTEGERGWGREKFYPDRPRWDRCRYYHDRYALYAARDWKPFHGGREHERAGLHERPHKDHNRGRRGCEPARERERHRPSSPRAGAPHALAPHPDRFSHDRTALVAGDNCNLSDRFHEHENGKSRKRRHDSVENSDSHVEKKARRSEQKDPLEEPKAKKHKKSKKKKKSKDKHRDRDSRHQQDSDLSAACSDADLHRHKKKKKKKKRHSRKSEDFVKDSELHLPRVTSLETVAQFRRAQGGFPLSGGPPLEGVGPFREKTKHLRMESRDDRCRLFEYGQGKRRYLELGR
In short: (§1)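 Labelled DUBs from HEK293T lysate were NeutrAvidin-enriched, digested with LysC and trypsin, and run by diaPASEF LC-MS/MS. Before that, each 495 µg sample in Tris/CHAPS/IGEPAL buffer with protease inhibitors was treated in triplicate with fragment at 200 µM or vehicle for 3 h, then with Biotin-Ahx-Ub-VS at 0.5 µM final for 1 h. Values are average log2 ratios of fragment over vehicle by unpaired t-test, based on global-median-normalised Spectronaut label-free quantities from proteins with ≥2 unique peptides.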

USP46 = USP46 (UniProt P62068)
Sequence of USP46 (P62068 whole entry): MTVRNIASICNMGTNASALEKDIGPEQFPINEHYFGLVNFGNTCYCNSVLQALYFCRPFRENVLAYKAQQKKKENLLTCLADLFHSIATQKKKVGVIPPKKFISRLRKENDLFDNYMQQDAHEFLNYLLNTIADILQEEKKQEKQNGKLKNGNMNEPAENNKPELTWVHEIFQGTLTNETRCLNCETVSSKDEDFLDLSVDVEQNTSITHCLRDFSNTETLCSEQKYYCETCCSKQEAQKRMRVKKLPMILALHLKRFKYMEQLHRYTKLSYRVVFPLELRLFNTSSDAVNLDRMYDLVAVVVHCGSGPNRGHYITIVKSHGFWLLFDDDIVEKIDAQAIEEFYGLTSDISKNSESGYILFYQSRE
In short: as §1

USP47 = target: T2, USP47 (UniProt Q96K76)
T2 sequence (whole entry): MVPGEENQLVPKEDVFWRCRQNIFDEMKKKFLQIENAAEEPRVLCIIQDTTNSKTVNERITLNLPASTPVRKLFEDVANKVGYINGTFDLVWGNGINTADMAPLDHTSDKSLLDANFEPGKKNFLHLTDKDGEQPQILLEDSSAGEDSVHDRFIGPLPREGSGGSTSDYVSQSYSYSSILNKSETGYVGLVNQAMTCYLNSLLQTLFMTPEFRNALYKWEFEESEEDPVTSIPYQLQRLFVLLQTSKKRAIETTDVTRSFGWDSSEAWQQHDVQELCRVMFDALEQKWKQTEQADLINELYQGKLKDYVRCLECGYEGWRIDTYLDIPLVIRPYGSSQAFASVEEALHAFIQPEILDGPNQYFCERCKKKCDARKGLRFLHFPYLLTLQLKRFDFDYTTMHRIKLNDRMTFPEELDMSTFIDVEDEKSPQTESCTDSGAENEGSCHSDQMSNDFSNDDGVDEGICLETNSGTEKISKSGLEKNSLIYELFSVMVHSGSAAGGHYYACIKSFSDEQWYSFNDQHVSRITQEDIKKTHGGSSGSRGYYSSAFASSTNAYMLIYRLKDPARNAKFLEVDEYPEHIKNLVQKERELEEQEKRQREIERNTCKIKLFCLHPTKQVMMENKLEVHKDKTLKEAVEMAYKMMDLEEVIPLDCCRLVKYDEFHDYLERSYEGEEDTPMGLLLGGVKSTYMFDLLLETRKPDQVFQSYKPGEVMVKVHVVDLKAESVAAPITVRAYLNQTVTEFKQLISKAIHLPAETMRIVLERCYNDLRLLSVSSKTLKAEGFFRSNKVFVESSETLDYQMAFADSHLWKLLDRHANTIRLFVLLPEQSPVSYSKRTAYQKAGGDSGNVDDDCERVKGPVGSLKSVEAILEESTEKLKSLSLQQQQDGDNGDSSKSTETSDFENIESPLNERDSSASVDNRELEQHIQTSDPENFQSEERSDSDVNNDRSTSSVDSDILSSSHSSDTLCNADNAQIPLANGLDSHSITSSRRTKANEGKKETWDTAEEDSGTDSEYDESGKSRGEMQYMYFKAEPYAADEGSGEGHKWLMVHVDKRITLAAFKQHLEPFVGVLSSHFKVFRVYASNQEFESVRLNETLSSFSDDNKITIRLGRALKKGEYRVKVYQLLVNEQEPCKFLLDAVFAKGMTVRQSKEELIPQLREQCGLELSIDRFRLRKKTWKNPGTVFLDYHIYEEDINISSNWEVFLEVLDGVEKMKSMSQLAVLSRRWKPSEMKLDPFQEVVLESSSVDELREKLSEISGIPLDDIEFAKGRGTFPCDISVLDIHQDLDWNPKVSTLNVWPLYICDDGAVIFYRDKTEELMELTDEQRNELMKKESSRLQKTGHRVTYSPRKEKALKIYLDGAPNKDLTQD
In short: as §1

USP48 = target: T3, USP48 (UniProt Q86UV5)
T3 sequence (whole entry): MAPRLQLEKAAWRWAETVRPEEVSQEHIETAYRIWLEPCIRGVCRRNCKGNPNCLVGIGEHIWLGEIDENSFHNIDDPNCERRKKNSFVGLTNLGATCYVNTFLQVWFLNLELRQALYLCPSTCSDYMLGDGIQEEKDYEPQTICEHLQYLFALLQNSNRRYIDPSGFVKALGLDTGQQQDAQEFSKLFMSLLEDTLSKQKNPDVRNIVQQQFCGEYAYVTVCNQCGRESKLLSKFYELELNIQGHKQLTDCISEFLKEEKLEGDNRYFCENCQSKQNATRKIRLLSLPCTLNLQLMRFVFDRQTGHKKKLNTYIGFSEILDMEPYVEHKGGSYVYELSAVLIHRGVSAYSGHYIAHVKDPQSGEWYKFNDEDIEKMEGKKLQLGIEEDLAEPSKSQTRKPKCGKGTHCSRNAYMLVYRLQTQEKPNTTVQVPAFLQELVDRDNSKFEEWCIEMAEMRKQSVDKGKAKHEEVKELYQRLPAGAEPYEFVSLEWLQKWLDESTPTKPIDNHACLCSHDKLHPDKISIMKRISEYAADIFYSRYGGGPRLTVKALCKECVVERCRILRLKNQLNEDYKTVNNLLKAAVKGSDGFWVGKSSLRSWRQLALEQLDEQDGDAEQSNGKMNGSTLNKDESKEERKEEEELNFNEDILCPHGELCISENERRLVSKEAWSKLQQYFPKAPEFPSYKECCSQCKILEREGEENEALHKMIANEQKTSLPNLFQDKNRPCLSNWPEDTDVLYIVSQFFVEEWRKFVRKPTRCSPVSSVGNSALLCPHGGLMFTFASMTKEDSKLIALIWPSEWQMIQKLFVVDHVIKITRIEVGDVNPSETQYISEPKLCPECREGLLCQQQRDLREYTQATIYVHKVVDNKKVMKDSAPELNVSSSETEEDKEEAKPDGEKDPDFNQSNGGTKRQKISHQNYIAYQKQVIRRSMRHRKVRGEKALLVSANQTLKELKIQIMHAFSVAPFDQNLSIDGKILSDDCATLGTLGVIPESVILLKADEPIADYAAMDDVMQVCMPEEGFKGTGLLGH
In short: as §1

USP5 = target: T4, USP5 (UniProt P45974)
T4 sequence (whole entry): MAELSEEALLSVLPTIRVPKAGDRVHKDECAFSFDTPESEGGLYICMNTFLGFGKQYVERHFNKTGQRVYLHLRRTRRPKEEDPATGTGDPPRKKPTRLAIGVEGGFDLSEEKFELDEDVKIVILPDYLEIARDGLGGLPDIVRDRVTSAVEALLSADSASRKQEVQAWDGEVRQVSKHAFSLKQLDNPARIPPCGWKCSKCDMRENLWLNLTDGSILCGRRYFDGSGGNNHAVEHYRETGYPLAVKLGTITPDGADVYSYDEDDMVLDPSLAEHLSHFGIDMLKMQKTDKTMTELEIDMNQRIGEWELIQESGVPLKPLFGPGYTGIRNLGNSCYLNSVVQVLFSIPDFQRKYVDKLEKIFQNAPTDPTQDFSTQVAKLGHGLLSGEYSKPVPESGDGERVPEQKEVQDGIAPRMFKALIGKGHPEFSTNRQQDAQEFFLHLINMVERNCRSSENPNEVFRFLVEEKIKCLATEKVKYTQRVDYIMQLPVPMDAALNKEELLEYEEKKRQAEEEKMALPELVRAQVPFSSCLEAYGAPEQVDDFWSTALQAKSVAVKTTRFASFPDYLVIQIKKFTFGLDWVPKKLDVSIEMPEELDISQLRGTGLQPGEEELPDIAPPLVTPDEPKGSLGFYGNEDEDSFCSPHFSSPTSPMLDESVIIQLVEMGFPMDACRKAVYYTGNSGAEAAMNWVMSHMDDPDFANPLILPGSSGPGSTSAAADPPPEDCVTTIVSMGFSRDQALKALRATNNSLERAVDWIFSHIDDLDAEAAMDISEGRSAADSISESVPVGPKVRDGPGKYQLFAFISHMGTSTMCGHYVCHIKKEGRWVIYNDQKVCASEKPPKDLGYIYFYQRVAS
In short: as §1

USP54 = USP54 (UniProt Q70EL1)
Sequence of USP54 (Q70EL1 whole entry): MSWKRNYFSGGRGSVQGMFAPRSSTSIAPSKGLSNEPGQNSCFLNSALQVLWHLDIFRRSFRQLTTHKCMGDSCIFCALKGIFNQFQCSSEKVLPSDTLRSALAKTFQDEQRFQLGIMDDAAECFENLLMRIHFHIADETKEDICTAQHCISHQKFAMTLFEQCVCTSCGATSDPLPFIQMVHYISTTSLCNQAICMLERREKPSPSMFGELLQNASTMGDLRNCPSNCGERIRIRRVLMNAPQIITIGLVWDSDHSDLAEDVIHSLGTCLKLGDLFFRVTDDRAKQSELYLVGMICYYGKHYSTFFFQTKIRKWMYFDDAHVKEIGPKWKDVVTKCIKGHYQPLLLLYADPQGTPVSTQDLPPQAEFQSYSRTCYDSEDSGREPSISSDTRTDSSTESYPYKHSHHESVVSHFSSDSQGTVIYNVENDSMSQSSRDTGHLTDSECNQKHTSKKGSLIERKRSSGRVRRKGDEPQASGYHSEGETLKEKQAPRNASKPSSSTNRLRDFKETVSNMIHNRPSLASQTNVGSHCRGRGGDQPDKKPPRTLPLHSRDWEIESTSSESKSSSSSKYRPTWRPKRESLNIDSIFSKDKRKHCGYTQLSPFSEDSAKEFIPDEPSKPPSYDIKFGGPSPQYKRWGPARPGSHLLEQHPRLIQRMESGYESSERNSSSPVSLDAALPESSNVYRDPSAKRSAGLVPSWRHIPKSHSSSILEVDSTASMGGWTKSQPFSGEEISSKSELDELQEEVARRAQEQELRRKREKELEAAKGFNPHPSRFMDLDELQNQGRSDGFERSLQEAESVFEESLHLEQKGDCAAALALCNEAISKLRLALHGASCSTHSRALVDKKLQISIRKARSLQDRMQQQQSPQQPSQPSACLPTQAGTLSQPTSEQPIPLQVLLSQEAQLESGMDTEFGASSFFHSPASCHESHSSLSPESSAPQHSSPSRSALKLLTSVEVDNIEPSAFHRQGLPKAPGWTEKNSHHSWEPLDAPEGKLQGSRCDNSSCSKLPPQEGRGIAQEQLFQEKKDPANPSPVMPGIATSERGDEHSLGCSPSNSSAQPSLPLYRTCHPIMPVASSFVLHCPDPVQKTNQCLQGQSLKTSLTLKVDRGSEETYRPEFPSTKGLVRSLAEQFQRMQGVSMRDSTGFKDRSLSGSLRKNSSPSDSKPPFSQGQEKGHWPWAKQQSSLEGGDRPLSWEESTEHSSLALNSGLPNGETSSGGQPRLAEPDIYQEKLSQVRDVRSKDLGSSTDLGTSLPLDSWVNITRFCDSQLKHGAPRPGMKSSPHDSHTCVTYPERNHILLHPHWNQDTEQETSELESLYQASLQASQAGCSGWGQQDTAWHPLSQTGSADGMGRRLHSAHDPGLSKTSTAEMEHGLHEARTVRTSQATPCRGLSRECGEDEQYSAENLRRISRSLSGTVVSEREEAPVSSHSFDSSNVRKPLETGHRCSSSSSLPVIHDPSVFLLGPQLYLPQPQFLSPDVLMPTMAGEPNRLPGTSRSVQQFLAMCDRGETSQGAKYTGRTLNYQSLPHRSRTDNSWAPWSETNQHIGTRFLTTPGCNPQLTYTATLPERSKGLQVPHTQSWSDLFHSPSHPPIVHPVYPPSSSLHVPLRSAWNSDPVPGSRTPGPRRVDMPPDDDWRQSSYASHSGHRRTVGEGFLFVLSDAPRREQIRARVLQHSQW
In short: as §1

USP7 = USP7 (UniProt Q93009)
Sequence of USP7 (Q93009 whole entry, looked up): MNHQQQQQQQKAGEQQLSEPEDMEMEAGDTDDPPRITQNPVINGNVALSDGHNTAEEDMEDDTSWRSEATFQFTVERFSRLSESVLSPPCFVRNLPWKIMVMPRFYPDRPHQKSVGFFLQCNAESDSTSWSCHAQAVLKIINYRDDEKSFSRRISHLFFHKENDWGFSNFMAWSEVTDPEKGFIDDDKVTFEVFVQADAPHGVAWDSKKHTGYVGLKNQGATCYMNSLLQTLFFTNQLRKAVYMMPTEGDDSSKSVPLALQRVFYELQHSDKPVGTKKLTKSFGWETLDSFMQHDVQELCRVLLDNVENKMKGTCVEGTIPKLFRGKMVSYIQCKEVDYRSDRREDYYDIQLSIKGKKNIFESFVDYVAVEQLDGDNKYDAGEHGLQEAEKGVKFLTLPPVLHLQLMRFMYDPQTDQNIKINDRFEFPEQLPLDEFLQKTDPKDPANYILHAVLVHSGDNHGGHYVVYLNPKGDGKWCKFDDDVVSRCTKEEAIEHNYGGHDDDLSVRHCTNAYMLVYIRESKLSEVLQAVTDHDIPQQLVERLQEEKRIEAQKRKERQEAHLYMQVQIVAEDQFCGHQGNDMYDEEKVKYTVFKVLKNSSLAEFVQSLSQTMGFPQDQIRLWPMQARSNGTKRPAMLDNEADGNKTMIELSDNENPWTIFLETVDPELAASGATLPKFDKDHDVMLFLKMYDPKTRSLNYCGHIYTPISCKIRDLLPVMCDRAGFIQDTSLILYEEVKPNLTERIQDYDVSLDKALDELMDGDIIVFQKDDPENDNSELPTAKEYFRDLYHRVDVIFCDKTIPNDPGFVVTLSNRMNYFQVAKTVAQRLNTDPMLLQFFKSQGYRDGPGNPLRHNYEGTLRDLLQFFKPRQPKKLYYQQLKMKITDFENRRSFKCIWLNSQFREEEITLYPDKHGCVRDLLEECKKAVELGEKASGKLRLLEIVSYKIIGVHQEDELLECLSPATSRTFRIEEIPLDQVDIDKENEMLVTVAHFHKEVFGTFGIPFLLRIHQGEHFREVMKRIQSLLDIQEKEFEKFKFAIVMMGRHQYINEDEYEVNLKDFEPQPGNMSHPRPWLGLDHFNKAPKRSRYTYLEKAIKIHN
In short: as §1

USP8 = target: T5, USP8 (UniProt P40818)
T5 sequence (whole entry): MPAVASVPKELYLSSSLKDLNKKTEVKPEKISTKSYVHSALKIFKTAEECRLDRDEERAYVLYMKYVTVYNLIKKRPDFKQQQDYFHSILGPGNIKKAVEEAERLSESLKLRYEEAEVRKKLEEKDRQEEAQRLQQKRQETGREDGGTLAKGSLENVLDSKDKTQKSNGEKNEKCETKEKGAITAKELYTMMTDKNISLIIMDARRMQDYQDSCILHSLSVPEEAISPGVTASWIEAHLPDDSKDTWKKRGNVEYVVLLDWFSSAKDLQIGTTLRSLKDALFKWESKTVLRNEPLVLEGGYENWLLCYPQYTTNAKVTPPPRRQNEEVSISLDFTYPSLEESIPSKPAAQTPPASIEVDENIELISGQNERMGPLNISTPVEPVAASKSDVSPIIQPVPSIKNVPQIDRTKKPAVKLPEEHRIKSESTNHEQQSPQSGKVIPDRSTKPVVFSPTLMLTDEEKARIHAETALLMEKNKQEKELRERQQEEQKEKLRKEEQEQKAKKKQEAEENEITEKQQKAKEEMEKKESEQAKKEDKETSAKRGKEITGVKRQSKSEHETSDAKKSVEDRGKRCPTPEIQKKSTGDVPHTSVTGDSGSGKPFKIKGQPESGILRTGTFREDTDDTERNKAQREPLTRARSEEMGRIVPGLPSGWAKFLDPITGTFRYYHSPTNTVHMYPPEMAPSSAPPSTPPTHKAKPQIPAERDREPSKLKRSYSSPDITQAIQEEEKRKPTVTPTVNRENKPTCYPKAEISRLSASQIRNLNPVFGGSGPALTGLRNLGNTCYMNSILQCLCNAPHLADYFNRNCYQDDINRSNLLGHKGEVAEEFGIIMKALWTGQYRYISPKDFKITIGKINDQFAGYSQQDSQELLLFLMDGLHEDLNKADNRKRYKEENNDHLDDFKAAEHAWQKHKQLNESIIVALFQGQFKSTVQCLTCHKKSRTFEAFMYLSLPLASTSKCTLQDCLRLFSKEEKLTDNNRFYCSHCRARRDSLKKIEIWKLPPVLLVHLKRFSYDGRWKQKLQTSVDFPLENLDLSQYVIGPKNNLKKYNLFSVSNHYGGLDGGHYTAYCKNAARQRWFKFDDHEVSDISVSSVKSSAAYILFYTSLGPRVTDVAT
In short: as §1

USP9X = USP9X (UniProt Q93008)
In short: as §1

UniProt O00487 = target: UniProt O00487
Sequence of UniProt O00487 (O00487 whole entry): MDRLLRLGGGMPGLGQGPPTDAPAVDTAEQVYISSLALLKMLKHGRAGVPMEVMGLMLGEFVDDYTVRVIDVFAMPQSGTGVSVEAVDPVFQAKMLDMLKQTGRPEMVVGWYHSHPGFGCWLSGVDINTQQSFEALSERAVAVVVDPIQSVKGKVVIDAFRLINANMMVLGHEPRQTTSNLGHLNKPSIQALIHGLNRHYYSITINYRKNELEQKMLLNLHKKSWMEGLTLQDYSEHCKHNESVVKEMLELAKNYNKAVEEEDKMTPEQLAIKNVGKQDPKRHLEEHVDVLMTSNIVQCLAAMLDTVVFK
In short: as §1

Measured: log2 ratio of Biotin-Ahx-Ub-VS probe labelling

O=C(CCl)N1CCC(C(=O)N2CCCCCC2)CC1
inactive: USP42 0.671 | USP46 -0.142 | USP47 -0.239 | USP48 -0.0351 | USP5 0.0959 | USP54 0.452 | USP7 -0.714 | USP8 -0.0368 | USP9X -0.297 | UniProt O00487 -0.112
